Measurements: PubChem BioAssay
Active and inactive are the calls of the source. Unless noted, the rule behind the calls is not given here.

Key:
[1] = test system: Wnt5a (protein binding on small-molecule microarray); assay: small molecules binding Wnt5a protein – biophysical, small-molecule microarray, 635/667 nm fluorescence, primary screen (AID 1142); conditions: 635 nm fluorescence, higher = more signal;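 note: fluorescence read at 667 nm with signal to noise per printed feature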
[2] = ATP-based viability of Huh7 replicon cells – cell-based, CellTiter-Glo luminescence, basal, 48 h, cytotoxicity control for HCV replication inhibitor project, primary screen (AID 1143); conditions: higher = more signal, called active from +8 up or from −8 down;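 note: Huh7 hepatoma cells carrying a hepatitis C replication reporter with no stimulus; test concentration not given here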
[3] = Pseudomonas biofilm growth suppression – PAO1 strain, BacTiter-Glo luminescence, LB-PBS, primary screen (AID 1144); conditions: P. aeruginosa PAO1 biofilm, 12 h, higher = more signal
[4] = basal CRE-LacZ reporter activity in PC12 – cell-based, unstimulated, primary screen (AID 1145); conditions: no forskolin, luminescence, 4.5 h, higher = more signal, called active from +8 up or from −8 down
[5] = forskolin-driven CRE-LacZ activity in PC12 – cell-based, CRE-LacZ reporter, forskolin-stimulated, primary screen (AID 1146); conditions: luminescence, 4.5 h, higher = more signal, called active from +8 up or from −8 down;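 note: PC12 cells with 6xCRE LacZ reporter stimulated by forskolin 10 µM; beta-galactosidase reporter signal reflecting CREB driven transcription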
[6] = target: Streptavidin (Streptomyces avidinii) (UniProt P22629); assay: compounds binding control protein streptavidin – biophysical, small-molecule microarray, 635/667 nm fluorescence, artefact control for SMM compound annotation, primary screen (AID 1147); conditions: higher = more signal;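 note: signal reflects streptavidin binding to arrayed compounds as a control protein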
[7] = probe aInhba binding on compound microarray – biochemical, small-molecule microarray, 635/667 nm fluorescence, primary screen (AID 1148); conditions: higher = more signal;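 note: score merges 667nm spot fluorescence with signal-to-noise for antibody binding to printed compounds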
Torsin-1A (Homo sapiens) [8] = target: Torsin-1A (Homo sapiens) (UniProt O14656); assay: TOR1A wild-type binding on microarray – cell lysate, small-molecule microarray, lysate, 635/667 nm, primary screen (AID 1149); conditions: COS7 hTOR1A-WT lysate, 635 nm fluorescence, higher = more signal
Torsin-1A (Homo sapiens) [9] = target: Torsin-1A (Homo sapiens) (UniProt O14656); assay: torsin A mutant lysate binding on microarrays – cell lysate, small-molecule microarray, COS7 lysate, 635/667 nm fluorescence, primary screen (AID 1150); conditions: COS7 hTOR1A mutant lysate, 635 nm fluorescence, higher = more signal;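 note: score pools 667 nm emission and signal to noise measuring lysate protein binding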
[10] = test system: Sonic hedgehog protein (Shh); assay: Sonic hedgehog microarray binding compounds – biochemical, small-molecule microarray, 635/667 nm fluorescence, primary screen (AID 1151); conditions: 635 nm fluorescence, higher = more signal;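 note: Shh protein binding to compounds spotted on small-molecule microarray slides; score combines spot fluorescence intensity with signal-to-noise across triplicate slides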
[11] = optical density shifts of acrAB sulA E. coli – strain DRC41, OD650, 48 h, E. coli filamentation inducer project, primary screen (AID 1152); conditions: higher = more signal, called active from +8 up or from −8 down;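 note: E. coli MC1000 strain DRC41 lacking acrAB efflux pump and sulA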
[12] = probe aLefty1 binding on compound microarray – biochemical, small-molecule microarray, 635/667 nm fluorescence, primary screen (AID 1153); conditions: higher = more signal;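 note: score merges spot fluorescence with signal-to-noise ratio from the scanned slide images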
[13] = plasmodial surface anion channel blockers, osmotic lysis – cell-based, P. falciparum Indochina, OD700, 1 h, primary screen (AID 1154); conditions: P. falciparum Indochina infected RBC osmotic lysis, higher = more signal, called active from +8 up or from −8 down
[14] = plasmodial surface anion channel blockers, osmotic lysis – cell-based, P. falciparum Indochina, OD700, 2 h, primary screen (AID 1155);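 note: lysis reports solute entry through the parasite surface anion channel PSAC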; conditions: P. falciparum Indochina infected erythrocytes, higher = more signal, called active from +8 up or from −8 down
[15] = changes in parasitized red cell lysis, either direction – P. falciparum Indochina, OD700, 3 h, PSAC antagonist project, primary screen (AID 1156); conditions: P. falciparum-infected erythrocytes, osmotic lysis, higher = more signal, called active from +8 up or from −8 down
[16] = plasmodial surface anion channel blockers, osmotic lysis – cell-based, P. falciparum Indochina, OD700, 18 h, primary screen (AID 1157); conditions: P. falciparum Indochina infected erythrocytes, osmotic lysis OD700, 18 h; higher = more signal, called active from +8 up or from −8 down
[17] = S6 kinase pathway phospho-S6 level changes – cell-based, A549, cytoblot, luminescence, serum-stimulated, primary screen (AID 1158); conditions: 5 h, higher = more signal;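 note: serum-stimulated A549 lung adenocarcinoma cells; signal is phosphorylated S6 detected by cytoblot immunostaining with HRP secondary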
[18] = target: NADPH oxidase 2 (Homo sapiens) (UniProt P04839); assay: compounds shifting NOX2 Amplex Red fluorescence – cell-based, HEK293-NOX2, PMA-stimulated, NOX inhibitor project, primary screen (AID 1159); conditions: 45 min, higher = more signal, called active from +8 up or from −8 down; note: test concentration not given here
[19] = target: NADPH oxidase 4 (Homo sapiens) (UniProt Q9NPH5); assay: compounds shifting NOX4 Amplex Red fluorescence – cell-based, HEK293-NOX4, tetracycline-induced, NOX inhibitor project, primary screen (AID 1160); conditions: HEK293-NOX4, Amplex Red H2O2 fluorescence, 45 min; higher = more signal, called active from +8 up or from −8 down
[20] = target: NADPH oxidase 5 (Homo sapiens) (UniProt Q96PH1); assay: compounds shifting NOX5 Amplex Red fluorescence – cell-based, HEK293-NOX5, NOX inhibitor project, primary screen (AID 1161); conditions: HEK293-NOX5, ionomycin, 45 min, higher = more signal
Chain of NADPH oxidase 5 (Homo sapiens) (Q96PH1 whole entry, looked up): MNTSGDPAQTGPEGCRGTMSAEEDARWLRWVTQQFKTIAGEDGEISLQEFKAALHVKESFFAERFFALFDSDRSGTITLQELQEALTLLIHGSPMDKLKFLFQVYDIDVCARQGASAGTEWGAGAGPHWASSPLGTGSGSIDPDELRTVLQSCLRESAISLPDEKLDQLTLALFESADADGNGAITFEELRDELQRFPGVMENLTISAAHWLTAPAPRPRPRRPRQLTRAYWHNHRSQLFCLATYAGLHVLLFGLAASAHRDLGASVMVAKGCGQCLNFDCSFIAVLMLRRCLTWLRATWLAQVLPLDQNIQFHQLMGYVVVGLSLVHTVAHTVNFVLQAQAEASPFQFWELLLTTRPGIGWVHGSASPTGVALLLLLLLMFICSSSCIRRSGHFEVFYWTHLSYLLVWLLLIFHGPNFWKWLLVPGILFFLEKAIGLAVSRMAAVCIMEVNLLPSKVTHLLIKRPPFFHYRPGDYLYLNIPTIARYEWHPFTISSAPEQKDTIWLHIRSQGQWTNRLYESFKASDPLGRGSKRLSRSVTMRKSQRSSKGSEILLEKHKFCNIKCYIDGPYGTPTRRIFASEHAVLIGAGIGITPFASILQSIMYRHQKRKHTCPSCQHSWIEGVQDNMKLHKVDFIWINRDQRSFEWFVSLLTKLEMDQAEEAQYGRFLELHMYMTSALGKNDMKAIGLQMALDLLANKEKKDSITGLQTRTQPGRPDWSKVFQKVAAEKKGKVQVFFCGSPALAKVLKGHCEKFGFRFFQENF

Chain of NADPH oxidase 4 (Homo sapiens) (Q9NPH5 whole entry, looked up): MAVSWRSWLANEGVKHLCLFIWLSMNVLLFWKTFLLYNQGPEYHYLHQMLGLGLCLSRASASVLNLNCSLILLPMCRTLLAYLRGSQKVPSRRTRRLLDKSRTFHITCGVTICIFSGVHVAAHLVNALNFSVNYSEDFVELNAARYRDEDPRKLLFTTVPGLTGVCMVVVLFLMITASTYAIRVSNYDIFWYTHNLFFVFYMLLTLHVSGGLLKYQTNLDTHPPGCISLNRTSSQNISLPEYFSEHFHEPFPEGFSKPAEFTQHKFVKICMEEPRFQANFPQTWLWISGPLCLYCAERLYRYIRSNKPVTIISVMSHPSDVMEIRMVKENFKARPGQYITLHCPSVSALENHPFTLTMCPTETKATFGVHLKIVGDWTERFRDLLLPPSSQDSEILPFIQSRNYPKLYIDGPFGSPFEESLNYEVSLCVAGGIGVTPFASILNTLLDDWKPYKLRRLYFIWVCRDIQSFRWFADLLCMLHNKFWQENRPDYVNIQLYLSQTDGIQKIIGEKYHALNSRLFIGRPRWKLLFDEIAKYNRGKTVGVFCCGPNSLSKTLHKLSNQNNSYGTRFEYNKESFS
Chain of NADPH oxidase 2 (Homo sapiens) (P04839 whole entry, looked up): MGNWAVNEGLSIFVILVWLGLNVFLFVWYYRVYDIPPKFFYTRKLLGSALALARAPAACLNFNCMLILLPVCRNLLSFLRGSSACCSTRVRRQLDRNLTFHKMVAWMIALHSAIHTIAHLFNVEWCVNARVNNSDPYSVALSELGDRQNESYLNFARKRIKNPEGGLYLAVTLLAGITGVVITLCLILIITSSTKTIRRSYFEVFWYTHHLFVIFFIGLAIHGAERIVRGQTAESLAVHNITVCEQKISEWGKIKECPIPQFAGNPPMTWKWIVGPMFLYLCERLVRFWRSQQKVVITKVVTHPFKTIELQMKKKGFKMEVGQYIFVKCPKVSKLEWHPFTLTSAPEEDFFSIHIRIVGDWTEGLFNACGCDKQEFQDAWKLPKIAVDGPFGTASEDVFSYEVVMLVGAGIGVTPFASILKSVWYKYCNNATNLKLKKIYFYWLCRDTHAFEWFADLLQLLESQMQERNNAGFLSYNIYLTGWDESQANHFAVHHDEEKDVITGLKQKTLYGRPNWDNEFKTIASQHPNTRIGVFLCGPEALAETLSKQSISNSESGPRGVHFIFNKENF
Chain of Streptavidin (Streptomyces avidinii) (P22629 whole entry, looked up): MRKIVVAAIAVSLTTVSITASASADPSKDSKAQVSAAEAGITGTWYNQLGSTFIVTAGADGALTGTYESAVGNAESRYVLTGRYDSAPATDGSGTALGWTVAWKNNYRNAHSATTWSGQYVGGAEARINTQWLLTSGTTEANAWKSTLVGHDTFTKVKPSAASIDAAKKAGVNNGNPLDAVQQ
Chain of Torsin-1A (Homo sapiens) (O14656 whole entry, looked up): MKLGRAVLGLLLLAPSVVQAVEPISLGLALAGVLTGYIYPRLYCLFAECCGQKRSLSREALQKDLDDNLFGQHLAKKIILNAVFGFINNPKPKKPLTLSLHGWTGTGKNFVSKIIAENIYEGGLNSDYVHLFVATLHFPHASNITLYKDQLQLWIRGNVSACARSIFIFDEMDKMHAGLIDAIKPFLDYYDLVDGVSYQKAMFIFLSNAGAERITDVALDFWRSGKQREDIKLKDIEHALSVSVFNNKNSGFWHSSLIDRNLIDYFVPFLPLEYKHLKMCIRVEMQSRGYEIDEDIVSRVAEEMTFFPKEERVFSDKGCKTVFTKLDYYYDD

Row | SMILES | composite z-score [1] | z-score [2] | z-score [3] | z-score [4] | z-score [5] | composite z-score [6] | composite z-score [7] | composite z-score (Torsin-1A (Homo sapiens) [8]) | composite z-score (Torsin-1A (Homo sapiens) [9]) | composite z-score [10] | z-score [11] | composite z-score [12] | z-score [13] | z-score [14] | z-score [15] | z-score [16] | z-score [17] | z-score [18] | z-score [19] | z-score [20]
1 | CC(C)CON=C1C[C@@H](O)[C@@H](O)[C@@H]2[C@@H]3C(=O)N(Cc4ccc5c(c4)OCO5)C(=O)[C@@H]3CC[C@@H]12 | 0.199 | -0.415 (inactive) | -0.488 (inactive) | 0.241 (inactive) | 0.384 (inactive) | 0.289 | -0.0645 | -0.515 | 0.203 | 0.108 | -0.0395 (inactive) | -0.28 | 7.64 (inactive) | 0.859 (inactive) | -0.0127 (inactive) | 0.548 (inactive) | -0.333 | -0.569 (inactive) | 0.409 (inactive) | 0.443
2 | CCN1C(=O)[C@H]2[C@H]3[C@H](O)[C@H](O)CC(=NOC[C@@H](O)COCc4ccco4)[C@H]3CC[C@H]2C1=O | -0.13 | 0.337 (inactive) | -0.388 (inactive) | -0.926 (inactive) | -0.541 (inactive) | -1.09 | -0.241 | 3.04 | 2.87 | 1.97 | 0.537 (inactive) | -0.22 | -0.392 (inactive) | -0.025 (inactive) | -0.468 (inactive) | 0.108 (inactive) | -0.18 | -7.58 (inactive) | 0.0462 (inactive) | 0.262
3 | C[C@H]1CC[C@H]2C(=O)OC(COc3ccc(C(C)(C)C)cc3)CN2[C@@H]1c1ccc(Br)cc1 (stereo not given in full) | 0.253 | -0.259 (inactive) | -1.12 (inactive) | 2.36 (inactive) | -1.04 (inactive) | 0.468 | -0.176 | 0.213 | 0.179 | 0.0438 | 0.786 (inactive) | -0.103 | 1.39 (inactive) | 0.0974 (inactive) | -1.24 (inactive) | 0.0011 (inactive) | 0.0307 | 0.426 (inactive) | 0.317 (inactive) | 0.671
4 | CCC1=NOC(CCC2CC(OC(=O)NCc3cccc4c3OCO4)CC3(CCCC(COC(=O)NCCc4ccc(Cl)cc4)O3)O2)C1 (stereo not given) | -0.165 | -0.379 (inactive) | 0.612 (inactive) | -0.0755 (inactive) | -0.51 (inactive) | -0.136 | -0.0963 | 0.217 | 0.672 | 0.358 | 0.13 (inactive) | -0.103 | 0.78 (inactive) | -0.172 (inactive) | -0.747 (inactive) | -0.268 (inactive) | -0.695 | 1.28 (inactive) | 0.891 (inactive) | 0.984
